Only a selection was taken, and hits are over-represented in it overall.
IL1B secr inh: inflammasome signaling inhibition, IL-1 beta readout | THP-1 LPS/ATP IL-1B secretion, AlphaLISA, 16 h; stronger effect = lower value | activity change, % at 57.5 µM | hit rate 4.7% among 360,000 | AID 743279; in the data active = activity change below about -50%; inconclusive = mostly about -30% to -49%
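THP-1 cells pretreated 1 hr with compounds (up to 57.5 uM final), then stimulated with LPS (250 ng/mL final) plus ATP (1.25 mM final); secreted IL-1B measured by AlphaLISA after 16 hr, decreased signal indicating inhibition.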
HT1080 IDH1KD tx: kills HT-1080 cells with IDH1 knockdown; HT-1080 IDH1 knockdown viability, ATP luminescence, 48 h; Potency, µM (highest dose often 46.1 µM), for inactives: top-dose activity, negative = toxicity, most hits filed as cytotoxic; hit rate 2% among 360,000;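 note: potency is the fitted concentration of half-maximal effect; 0% = DMSO wells and -100% = cell-free medium wells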
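Knockdown cells (IDH1KD HT-1080) received compounds 2 h after plating at 750 cells/well and were kept 48 h at 37 °C in 5% FBS RPMI. A CellTiter-Glo luminescence read gave % activity for curve fitting.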
TDP1 cell CPT: DT40-hTDP1 cell growth loss with CPT. chicken DT40 Tdp1-/-;hTDP1 cells + 20 nM CPT, ATP luminescence, 48 h. Potency, µM (top dose mostly 46.2 µM), for the others: at the highest dose activity change, negative = growth inhibition, most hits filed as inhibitors. hit rate 12% among 420,000; note: potency is the fitted concentration of half-maximal effect; nearly all actives have a fitted effect of over 55% in size
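Chicken DT40 Tdp1-/- cells stably complemented with human TDP1 were seeded at 400 cells/well in medium containing 20 nM camptothecin, exposed to pin-transferred compounds, and grown at 37 °C for at least 48 hr. Viability was read as ATP luminescence.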
TDP1 cell noCPT: qHTS for Inhibitors of human tyrosyl-DNA phosphodiesterase 1 (TDP1): qHTS in cells in absence of CPT; DT40 Tdp1-/- hTDP1 cells, no CPT, ATP luminescence, 48 h; Potency, µM (doses to about 46.2 µM), for inactives: top-dose activity change, negative = growth inhibition, usual class: inhibitors; hit rate 15% among 420,000; AID 686978, 2013; note: potency is the fitted concentration of half-maximal effect; nearly all actives have a fitted effect of over 55% in size
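Compound effects on proliferation are scored in DT40 Tdp1-/-;hTDP1 cells in the absence of CPT. ATP levels (CellTiter-Glo luminescence) are recorded after a ≥48 hr, 37 °C incubation.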
12-LOX inh: inhibitors of human 12S-lipoxygenase ALOX12; Potency, µM (top dose mostly 108 µM), inactives show top-dose activity change, negative = inhibition, most hits filed as inhibitors; hit rate 1.1% among 580,000; purified 12hLO, xylenol orange hydroperoxide absorbance; P18054; note: potency is the fitted concentration of half-maximal effect
Target sequence (P18054 whole entry, looked up): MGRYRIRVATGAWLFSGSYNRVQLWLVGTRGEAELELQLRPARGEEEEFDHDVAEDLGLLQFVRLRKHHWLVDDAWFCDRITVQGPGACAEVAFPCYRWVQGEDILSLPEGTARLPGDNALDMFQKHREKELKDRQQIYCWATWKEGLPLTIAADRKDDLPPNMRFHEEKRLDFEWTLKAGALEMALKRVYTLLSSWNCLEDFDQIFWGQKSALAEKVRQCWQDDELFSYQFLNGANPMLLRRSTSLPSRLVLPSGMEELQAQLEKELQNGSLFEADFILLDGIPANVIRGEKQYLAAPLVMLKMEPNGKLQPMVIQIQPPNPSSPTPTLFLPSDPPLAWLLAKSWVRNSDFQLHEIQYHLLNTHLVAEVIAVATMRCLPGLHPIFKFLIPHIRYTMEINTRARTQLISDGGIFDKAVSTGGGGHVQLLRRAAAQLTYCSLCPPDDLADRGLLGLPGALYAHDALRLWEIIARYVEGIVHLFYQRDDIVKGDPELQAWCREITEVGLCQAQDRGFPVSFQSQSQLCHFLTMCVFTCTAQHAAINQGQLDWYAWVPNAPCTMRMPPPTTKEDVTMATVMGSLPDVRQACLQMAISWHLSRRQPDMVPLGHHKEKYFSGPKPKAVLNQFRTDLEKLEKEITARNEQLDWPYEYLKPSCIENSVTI
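Hydroperoxide product was detected by ferrous iron/xylenol orange as the 573 to 405 nm absorbance ratio. Arachidonic acid at 40 uM (final) was turned over for 30 min at room temperature by 150 nM human 12hLO, pH 7.0 Hepes buffer, after 15 min compound preincubation.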
HT1080NT lethal: kills 2HG-producing HT-1080-NT fibrosarcoma cells; HT-1080-NT fibrosarcoma viability, CellTiter-Glo ATP luminescence, 48 h; Potency, µM (top dose mostly 46.1 µM), inactives show at the highest dose activity, negative = less viability, usual class: cytotoxic; hit rate 1.6% among 360,000;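 note: NT is the 2HG producing partner of a matched IDH1 knockdown line; potency is the fitted concentration of half-maximal effect; 0% = DMSO-treated cells and -100% = media-only wells without cells; nearly all actives have a fitted effect of over 55% in size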
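Read-out is CellTiter-Glo luminescence after 10 minutes at room temperature, following 48 hours' compound treatment of HT-1080-NT cells (750 cells/well, RPMI, 5% FBS, 37 degrees C).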
* hit, by the source's call; i = inactive; ? = inconclusive; · = no result shown; [ ] = another dose, or the depositor's remark. Unless noted, calls come from the whole dose curve; as a rule, active = well fitted curve in the direction sought with a large enough effect; inconclusive = small, poorly fitted or top-dose-only effect, or another doubt; inactive = no such curve, though single readings can be large; an effect the other way counts as inactive or inconclusive. Unless noted, % is set by controls: 0 for no effect and ±100 for the full control effect.

SMILES	IL1B secr inh	HT1080 IDH1KD tx	TDP1 cell CPT	TDP1 cell noCPT	12-LOX inh	HT1080NT lethal
CC[C@H]1CN(C(=O)C(C)(C)C)CC[C@H]1CC(=O)N1CCC(C(=O)OC)CC1	·	·	·	·	9%[176 µM]	·
O=C(/C=C/c1ccc(OC2CSC2)cc1)c1ccccc1	-11	?	18µM*	18µM*	8%	?
CCN1CC=C2C(C#N)=C(N)C(C#N)(C#N)C(c3cc(Cl)ccc3Cl)C2C1 (stereo unspecified)	-8	?	18µM*	23µM*	-13%	-13%
O=C(O)/C(=C\c1ccc(Cl)c([N+](=O)[O-])c1)c1ccc(S(=O)(=O)N2CCCCC2)s1	18	2%	22%	-19%	?	0%
O=C(c1ccc(F)c(F)c1)N1C[C@@H](CO)[C@H](c2ccccn2)C1	·	·	·	·	23%	·
OCc1cccc(-c2csc(C(O)(c3ccccc3)C(F)(F)F)n2)c1 (stereo unspecified)	37	?	?	?	?	-25%
COCCN(Cc1cccs1)S(=O)(=O)c1cc(-c2cc(C)no2)ccc1C	·	·	?	21µM*	-24%	·
Cc1cccc(Cn2c(SCc3ccc(C(=O)NCc4cccs4)cc3)nc3ccncc32)c1	·	·	?	23µM*	-1%	·
Cc1ccccc1NCC(=O)Nc1cc(S(=O)(=O)N2CCCCC2)ccc1C	-25	0%	?	21µM*	158%	3%
CC(C)c1ccccc1NC(=O)Cn1c(/C=C/c2ccccc2)nc2ccccc21	-7	-27%	18µM*	?	·	?
COc1ccc(C(=O)NCCc2csc(-c3ccc(Cl)cc3)n2)c(OC)c1	·	·	?	23µM*	?	·
Cc1cc(C)c(S(=O)(=O)N2CC(c3nc(Cc4ccccc4)no3)C2)cc1C	·	·	·	·	29%	·
CCc1cccc(NS(=O)(=O)c2c(C)nc3sc(CC)nn3c2=O)c1	23	1%	?	21µM*	5%	9%
CCCNC(=O)/C(C)=C/c1ccccc1	·	·	·	·	-9%	·
CCCCNC(=O)c1cc(-c2ccccc2)sc1N	?	-18%	15µM*	16µM*	?	-24%
CCN1c2cc(C(N)=O)ccc2C(=O)N2CCCCC21 (stereo unspecified)	·	·	·	·	37%	·
O=C(CCNS(=O)(=O)c1ccccc1C(F)(F)F)N1CCCCCCC1	-2	2%	-27%	2%	15%	6%
CC(C)Nc1ncnc2c1ncn2[C@H]1CN(Cc2cccs2)C[C@@H](CO)O1	-14	19%	-5%	-23%	9%	?
c1ccc2c(c1)OCC(c1nn3c(Cn4nnc5ccccc54)nnc3s1)O2 (stereo unspecified)	-18	-7%	26µM*	?	?	-23%
COc1cc(CNc2ccc3[nH]c(=O)[nH]c3c2)cc(Cl)c1OCc1ccc(F)cc1	·	·	18µM*	15µM*	-26%	·
COc1ccc(NC(=O)CSc2nc3c(c(-c4cccs4)c2C#N)CN(C)CC3)cc1OC	?	-19%	29µM*	?	7%	-15%
CCC(CC)NC(=O)C1CCN(c2cn[nH]c(=O)c2)C1 (stereo unspecified)	·	·	·	·	10%	·
Cc1ccccc1C(=O)c1cccn1CC(=O)NCCN1CCN(c2cccc(C)c2C)CC1	?	21µM*	16µM*	8.2µM*	1%	23µM*
Cc1c(C(=O)NCCc2ccc(Cl)cc2)sc2nc3n(c(=O)c12)CCCC3	·	·	?	18µM*	-11%	·
OC(COC(c1ccc(Cl)cc1)c1ccc(Cl)cc1)CN1CCc2ccccc2C1 (stereo unspecified)	-80*	?	?	?	?	21µM*
SMILES	IL1B secr inh	HT1080 IDH1KD tx	TDP1 cell CPT	TDP1 cell noCPT	12-LOX inh	HT1080NT lethal
CCN(CC)c1ccc(NC(=O)CN2CCN(S(=O)(=O)c3cc(Cl)ccc3OC)CC2)cc1	-29	?	?	16µM*	?	?
Cc1ccc(CNc2nc(C)nc3sc4c(c23)CCC4)cc1	3	0%	23µM*	18µM*	-4%	3%
CCOc1cc(NC(=O)c2ccccn2)c(OCC)cc1NC(=O)c1ccc(C)cc1	7	12%	5.2µM*	3.3µM*	6%	-2%
CC1(C)CC(NS(=O)(=O)c2ccc3ccccc3c2)CC(C)(C)N1	-21	-4%	8%	-7%	-5%	-1%
CCn1c(/C=C/c2ccccc2[N+](=O)[O-])nc2ccccc2c1=O	14	-6%	?	?	17%	-12%
Cc1nnc2n(Cc3ccccc3)c(=O)c3c4c(sc3n12)COC(C)(C)C4	-7	-2%	-12%	?	70%	-2%
COc1ccc(C2CC(=O)C(c3ccc(F)cc3)=CN2Cc2ccccc2)cc1 (stereo unspecified)	·	·	·	·	-15%	·
O=C(N/N=C\c1cccc([N+](=O)[O-])c1O)C1COc2ccccc2O1 (stereo unspecified)	85	?	5.2µM*	5.2µM*	-11%	?
CC1=C(c2ccc(Cl)cc2)S(=O)(=O)N=C1N1CCN(c2cccc(C(F)(F)F)c2)CC1	·	·	8.2µM*	21µM*	?	·
C/C(=N/NC(=O)c1cc(-c2ccc(Br)s2)[nH]n1)c1ccco1	-69*	?	-17%	?	?	-19%
CCOC(=O)COc1ccc2c(=O)c(-c3ccc(OC)c(OC)c3)c(C(F)(F)F)oc2c1	·	·	·	·	38%	·
C/C(=N\NC(=O)c1ccc(F)cc1)c1ccccn1	-66*	?	0.92µM*	1µM*	10%	?
CC(NC(=O)OCc1ccccc1)c1ccccc1 (stereo unspecified)	-24	-12%	12%	-3%	30%	-6%
COc1cccc(C2CC(=O)Nc3c2c(=O)[nH]c2nc4ccccc4n32)c1OC (stereo unspecified)	·	·	·	·	1%	·
CN1C(=O)c2ccccc2C1=O	·	·	?	-24%[92.5 µM]	-9%[57.4 µM]	·
COc1ccccc1NC(=O)N1CCc2c([nH]c3ccccc23)C1C(F)(F)F (stereo unspecified)	-60*	-10%	-30%	-28%	-3%	-20%
COc1ccc2c(c1)CC(C(=O)NCCCN1CCN(c3cccc(Cl)c3)CC1)CO2 (stereo unspecified)	·	·	18µM*	18µM*	1%	·
COCCn1c(COc2ccc(C)cc2)nc2ccccc21	?	-19%	?	?	-10%	-10%
CCCCCCCCCCCCC	·	·	·	·	17%[176 µM]	·
COc1ccccc1-c1ccc(/C=C2\C=CC(=O)O2)o1	·	?	21µM*	?	?	-27%

Screening results as filed in PubChem.
